In experiment [1] the target is Nuclear receptor subfamily 1 group I member 3 (Homo sapiens) (UniProt Q14994). The experiment in a line: qHTS assay to identify small molecule antagonists of the constitutive androstane receptor (CAR) signaling pathway (AID 1224838).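 Also: HepG2 cells stably expressing hCAR with CYP2B6 luciferase reporter stimulated by CITCO; nearly all actives have a fitted effect of over 40% in size.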 Also: potency is read from the fitted curve at half-maximal effect. In a few lines: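 Reporter luminescence was quantified after 24 h exposure of hCAR/CYP2B6-2.2kb double-stable HepG2 cells to compounds at 15 concentrations in the presence of 50 nM CITCO final.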
(Quantitative high-throughput screening tests each substance at several concentrations.)

Experiment [2] has the same target. As to the kind of experiment: qHTS assay to identify small molecule agonists of the constitutive androstane receptor (CAR) signaling pathway (AID 1224839).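 Also: HepG2 cells stably carrying human CAR and a CYP2B6 luciferase reporter; series mostly up to about 92 µM; nearly all actives have a fitted effect of over 15% in size.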 In a few lines: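 In this screen, CAR-driven CYP2B6 promoter activity is measured by luminescence in HepG2-CYP2B6-hCAR cells after 24 h with test compounds and 0.75 uM PK11195 (final concentration).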
Experiment [3] in a line: qHTS assay to identify small molecule antagonists of the estrogen related receptor signaling pathway with the pleiotropic PPARgamma coactivator (PGC) from Tox21 10K library - cell viability counter screen (AID 1224840; active = well fitted cell-killing curve with a large enough effect in the repeat runs, not every such curve was filed as active; also: nearly all actives have a fitted effect of over 40% in size). In a few lines:
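Here the PGC/ERR cells serve as a cytotoxicity control: they are exposed to compounds for 17.5 hours at 37 C, and live-cell signal is quantified using CellTiter-Fluor fluorescence.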

The nature of experiment [4]: qHTS assay to identify small molecule antagonists of the estrogen related receptor signaling pathway with the pleiotropic PPARgamma coactivator (PGC) from Tox21 10K library (AID 1224841; call rule not given here; also: actives are mostly falling curves and most rising ones were filed inactive; nearly all actives have a fitted effect of over 50% in size; also: potency is read from the fitted curve at half-maximal effect). In a few lines:
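Each well held 2,000 PGC/ERR cells, pre-incubated six hours (37 C, 5% CO2). Test substances in DMSO were added by pin tool and left for 18 h at 37 C before luciferase detection by One-Glo.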

A short description of experiment [5]: qHTS assay to identify small molecule agonists of the estrogen related receptor signaling pathway with the pleiotropic PPARgamma coactivator (PGC) from Tox21 10K library (AID 1224842). Also: nearly all actives have a fitted effect of over 15% in size. In a few lines: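 PGC/ERR reporter cell line, 2,000 cells per well, incubated 6 h at 37 C before 23 nL compound in DMSO was added. After 18 h at 37 C, One-Glo luminescence read following 30 min at room temperature.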

Experiment [6] deals with Thyrotropin receptor (Homo sapiens) (UniProt P16473). The experiment in a line: qHTS assay to identify small molecule agonists of the thyroid stimulating hormone receptor (TSHR) signaling pathway (AID 1224843; calls by dose curve; also: nearly all actives have a fitted effect of over 45% in size; also: potency is read from the fitted curve at half-maximal effect). In a few lines: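 Steps: seed 800 TSHR-HEK293 cells per well; add test compound and hold 30 min at ambient temperature; dispense cAMP-d2 then anti-cAMP cryptate; incubate 1 h at ambient; measure fluorescence intensity.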

The nature of experiment [7]: qHTS assay to identify small molecule agonists of H2AX (AID 1224845; active = well fitted activation curve with a large enough effect in the signal ratio in the repeat runs, not every such curve was filed as active; the % refers to the signal ratio). In a few lines: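 Wild-type CHO-K1 cells, plated overnight, exposed 3hr at 37C to 15 concentrations (0.76% DMSO final). Lysed, then HTRF anti-pH2AX (S139) cryptate and anti-H2AX-d2 antibodies, 24 hr room temperature; 665/620 nm emission read.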
Experiment [8] is described as follows: qHTS assay to identify small molecule agonists of the hypoxia (HIF-1) signaling pathway (AID 1224846; active = well fitted activation curve with a large enough effect in the signal ratio in the repeat runs, not every such curve was filed as active; the % refers to the signal ratio). In short, it runs like this: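 Hypoxia-pathway activation was scored as increased beta-lactamase from an HRE-controlled reporter in ME-180 cells; plated at 2,000 cells per well with 0.5% dialyzed FBS, they were exposed 17 hrs to compounds and then given CCF4-AM.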

Experiment [9] in a line: qHTS assay to identify small molecule agonists of H2AX - cell viability counter screen (AID 1224847; calls by dose curve; also: top concentration of the series differs between compounds; nearly all actives have a fitted effect of over 30% in size). In a few lines: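 Read-out: CellTiter-Glo luminescence, 30 min RT. Cells: wild-type CHO-K1, 1000/well, 10% FBS, plated overnight at 37C. Treatment: 15 concentrations, 3 hr, 37C, 0.76% DMSO.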
A short description of experiment [10]: qHTS assay to identify small molecule agonists of the hypoxia (HIF-1) signaling pathway - cell viability counter screen (AID 1224844; calls by dose curve; also: nearly all actives have a fitted effect of over 50% in size). In short, it runs like this: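 Multiplexed with the HRE beta-lactamase assay, this viability read used CellTiter-Glo luminescence (30 min, RT) on HRE-bla ME-180 cells treated 17 hrs with compounds in 0.5% dialyzed FBS medium.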

Structures are written as SMILES. Several values for one entry are separate records, joined by “and”; a condition that tells them apart may be missing. Identical values can stand only once. Results filed as inconclusive are left out. The source holds several records for some structures; these can differ, active in one and inactive in another. Activity calls are given as the source filed them. Unless noted, calls follow the shape of the dose curve; as a rule, active = well fitted curve in the direction sought with a large enough effect in the repeat runs; inconclusive = weak or mixed curves; inactive = no such curve, though single readings can be large; an effect the other way counts as inactive or inconclusive.

Chain of Thyrotropin receptor (Homo sapiens) (P16473 whole entry, looked up): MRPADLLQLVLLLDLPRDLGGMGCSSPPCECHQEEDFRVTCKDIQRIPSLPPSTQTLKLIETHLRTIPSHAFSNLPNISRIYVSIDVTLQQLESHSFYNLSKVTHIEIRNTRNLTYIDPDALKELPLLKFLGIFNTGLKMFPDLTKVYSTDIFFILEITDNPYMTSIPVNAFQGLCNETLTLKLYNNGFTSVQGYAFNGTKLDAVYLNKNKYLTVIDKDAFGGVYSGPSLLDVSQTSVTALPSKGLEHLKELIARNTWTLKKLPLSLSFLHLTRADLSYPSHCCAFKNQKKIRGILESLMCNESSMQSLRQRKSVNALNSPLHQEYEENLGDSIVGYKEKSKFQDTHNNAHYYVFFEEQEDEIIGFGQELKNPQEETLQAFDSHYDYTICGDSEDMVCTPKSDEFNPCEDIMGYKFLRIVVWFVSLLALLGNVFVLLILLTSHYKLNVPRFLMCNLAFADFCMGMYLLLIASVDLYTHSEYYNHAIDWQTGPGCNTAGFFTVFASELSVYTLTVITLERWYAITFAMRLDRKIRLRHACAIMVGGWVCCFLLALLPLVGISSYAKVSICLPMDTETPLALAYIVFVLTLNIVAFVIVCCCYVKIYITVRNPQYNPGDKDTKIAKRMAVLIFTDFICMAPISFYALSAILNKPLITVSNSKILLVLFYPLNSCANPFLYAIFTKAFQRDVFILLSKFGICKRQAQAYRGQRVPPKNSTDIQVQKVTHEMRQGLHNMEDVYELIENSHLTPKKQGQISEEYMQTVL
Chain of Nuclear receptor subfamily 1 group I member 3 (Homo sapiens) (Q14994 whole entry, looked up): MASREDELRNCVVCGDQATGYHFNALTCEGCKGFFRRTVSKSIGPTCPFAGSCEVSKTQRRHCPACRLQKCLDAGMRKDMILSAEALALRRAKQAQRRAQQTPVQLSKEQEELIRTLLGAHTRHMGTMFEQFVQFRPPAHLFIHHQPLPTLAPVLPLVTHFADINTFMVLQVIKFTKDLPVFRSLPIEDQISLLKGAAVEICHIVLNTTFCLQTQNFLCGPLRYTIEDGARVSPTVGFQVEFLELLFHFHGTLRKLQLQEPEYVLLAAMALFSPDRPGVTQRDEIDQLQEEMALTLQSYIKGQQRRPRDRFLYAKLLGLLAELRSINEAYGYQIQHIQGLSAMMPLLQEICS

On to `CC(=O)CC(=O)Nc1ccccc1C`, for which the Potency result in experiment [1], in experiment [2], in experiment [3], in experiment [4], in [7] and in experiment [9] was “inactive” throughout. The compound was classed as inactive in experiment [5] and in [8]. In addition, the Potency in experiment [6] is 9.8 µM (active) and inactive.
For the compound `CSCCC=O`, the Potency result in experiment [1], in experiment [2], in experiment [3], in experiment [4], in [10] and in experiment [7] was “inactive” each time. The Potency result in experiment [9] was “inactive”. Moreover, the result in experiment [5] and in experiment [8] was inactive.
For the compound `O=C(O)CCCCCCCCCCC(=O)O`, in [1], the Potency entry is “inactive and 1 nM (active)”. Further, the Potency entry in experiment [2], in experiment [3], in experiment [6], in experiment [10], in experiment [7] and in experiment [9] was “inactive” each time. In addition, the outcome in [8] was inactive.
In the case of `CCC(O)OCCCOC` (stereo not drawn), the Potency entry in experiment [1], in experiment [2], in [3], in experiment [4], in [6] and in experiment [7] was “inactive” throughout. Also, in experiment [9], the Potency result is “inactive”. Also, the compound was called inactive in experiment [5] and in experiment [8].
Turning to `CN(C)CCCN`, the Potency entry in experiment [1], in experiment [2], in [3], in [4], in experiment [6] and in experiment [10] was “inactive” in each case. Further, the Potency entry in [7] and in [9] was “inactive” in each case. The call in experiment [5] and in experiment [8] was inactive.
As to `O=c1[nH]nnc2ccccc12`, the Potency result in [1], in experiment [2], in [3], in experiment [4], in experiment [6] and in experiment [7] was “inactive” throughout. Besides, the Potency result in experiment [9] was “inactive”. The compound was called inactive in experiment [5] and in experiment [8].
Regarding `CCCCC(CC)COC(=O)CCCCC(=O)OCC(CC)CCCC` (stereo not drawn), the Potency result in experiment [1], in experiment [2], in [3], in experiment [6], in experiment [10] and in [7] was “inactive” each time. The Potency result in experiment [9] is “inactive”. Further, in [8], the compound was classed as inactive.
In the case of `O=C(O)CCCC[C@@H]1SC[C@@H]2NC(=O)N[C@@H]21`, the Potency entry in experiment [1], in experiment [2], in [3], in experiment [4], in [6] and in experiment [10] was “inactive” each time. The Potency entry in [7] and in experiment [9] was “inactive” each time. For the same compound, in experiment [5], the compound was called inactive.
As to `O=c1[nH]c(=O)n([C@H]2CCCO2)cc1F`, the Potency result in experiment [1], in experiment [2], in [3], in experiment [6], in experiment [10] and in experiment [7] was “inactive” each time. The Potency entry in experiment [9] was “inactive”. The outcome in [8] was inactive.
In the case of `CN(C)CCOCCN(C)C`, the Potency result in experiment [1], in experiment [2], in [3], in [4], in experiment [6] and in experiment [7] was “inactive” each time. Moreover, in [9], the Potency result is “inactive”. Moreover, the outcome in [5] and in experiment [8] was inactive.
For `Cc1cccc(O)c1`, the Potency entry in [1], in experiment [2], in experiment [3], in experiment [4], in experiment [7] and in [9] was “inactive” throughout. Also, the call in experiment [5] and in [8] was inactive.
In the case of `CCCCCC1=CCCC1=O`, the Potency entry in experiment [1], in [2], in experiment [3], in experiment [6], in [10] and in experiment [7] was “inactive” each time. Further, the Potency entry in experiment [9] was “inactive”. In experiment [8], the compound was called inactive.
As to `ON=C1CCCCC1`, the Potency result in experiment [1], in experiment [2], in [3], in experiment [4], in experiment [6] and in [10] was “inactive” each time. The Potency result in [7] and in [9] was “inactive” in each case. Also, the outcome in experiment [5] and in experiment [8] was inactive.
Take `CC(=O)Nc1ccccc1`: the Potency entry in experiment [1], in experiment [2], in experiment [3], in experiment [6], in experiment [10] and in experiment [7] was “inactive” throughout. The Potency entry in experiment [9] was “inactive”. For the same compound, in experiment [8], the outcome was inactive.
As for `O=C(O)CC(C(=O)O)C(CC(=O)O)C(=O)O` (stereo not drawn), the Potency result in [1], in [2], in experiment [3], in experiment [10], in experiment [7] and in experiment [9] was “inactive” throughout. Further, in experiment [6], the Potency is 268 nM (active) and inactive. Moreover, the compound was called inactive in experiment [8].
Turning to `COc1ccc(NC(C)=O)cc1N`, the Potency result in experiment [1], in [2], in [3], in experiment [6], in experiment [10] and in experiment [7] was “inactive” in each case. Moreover, the Potency result in [9] is “inactive”. In addition, in experiment [8], the compound was classed as inactive.
As to `OC[C@H]1O[C@@](CO)(O[C@H]2O[C@H](CO)[C@@H](O)[C@H](O)[C@H]2O)[C@@H](O)[C@@H]1O`, the Potency entry in experiment [1], in experiment [2], in [3], in experiment [4], in experiment [10] and in [7] was “inactive” in each case. For the same compound, the Potency result in experiment [9] was “inactive”. The result in [5] and in experiment [8] was inactive.
Take `O=C(Oc1ccccc1)c1ccccc1`: the Potency entry in experiment [1], in experiment [2], in experiment [3], in experiment [4], in [6] and in experiment [10] was “inactive” in each case. Besides, the Potency entry in [7] and in experiment [9] was “inactive” throughout. Also, the call in experiment [5] and in experiment [8] was inactive.
On to `COS(C)(=O)=O`, for which the Potency entry in experiment [1], in experiment [2], in experiment [3], in [6], in experiment [7] and in [9] was “inactive” in each case. For the same compound, the Potency in experiment [4] was 35.7 µM (active) and inactive. Besides, the compound was classed as inactive in experiment [5] and in experiment [8].
As for `N[C@@H](Cc1cc(I)c(Oc2cc(I)c(O)c(I)c2)c(I)c1)C(=O)O`, the Potency result in experiment [1], in [2], in experiment [3], in experiment [4], in experiment [6] and in experiment [10] was “inactive” throughout. Also, the Potency result in [7] and in experiment [9] was “inactive” each time. In addition, the outcome in [5] and in experiment [8] was inactive.
Regarding `Fc1ccc(Br)cc1`, the Potency result in experiment [1], in experiment [2], in [3], in experiment [4], in experiment [10] and in experiment [7] was “inactive” in each case. The Potency entry in experiment [9] was “inactive”. Moreover, the outcome in [5] and in experiment [8] was inactive. For the same compound, the Potency in [6] was 30.9 µM (active) and inactive.
As to `CC1CCC(C(C)C)C(O)C1` (stereo not drawn), the Potency entry in [1], in [2], in experiment [3], in experiment [6], in experiment [10] and in experiment [7] was “inactive” each time. Besides, the Potency entry in experiment [9] is “inactive”. In addition, in experiment [8], the call was inactive.
Regarding `O=C(O)c1ccccc1C(c1ccc(O)cc1)c1ccc(O)cc1`, the Potency result in experiment [1], in experiment [2], in experiment [3], in experiment [4], in [6] and in experiment [10] was “inactive” each time. Also, the Potency result in experiment [7] and in [9] was “inactive” in each case. Besides, the result in [5] and in experiment [8] was inactive.
Turning to `c1ccc2c(c1)ccc1ccccc12`, the Potency result in experiment [1], in experiment [2], in experiment [3], in experiment [4], in [10] and in experiment [7] was “inactive” throughout. Moreover, the Potency result in [9] is “inactive”. Besides, the outcome in experiment [5] and in experiment [8] was inactive.

Values taken from PubChem BioAssay (Tox21).
